# From the supplement of paper PMC4466140
# B1: unnamed (peptide)
# chain: DAPASKPSVPPRNYF
# B2: unnamed (peptide)
# chain: DLFKPLPEPPTELGR
# B3: unnamed (peptide)
# chain: AHFQPQRTAPKPPIS
# Biological target: AgAbp1
# Test: SPOT peptide array binding signal intensity (averaged, normalized) (arbitrary units (background-subtracted, floor 0; scale differs between SH3 domains)); higher = stronger binding of the SH3 domain to the peptide
# Method in brief: (§1)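 The binding signal is the normalized, background-subtracted spot intensity averaged over replicates; its arbitrary units differ between domains. It was obtained by incubating 10 μg/ml GST-fused SH3 domains from four yeast species overnight at 4°C in TBS-based blocking buffer on cellulose membranes with synthetic 15-mer peptides, cysteines replaced by serines, then detecting with anti-GST antibody, HRP anti-mouse secondary and luminol.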
row,Binder,SPOT peptide array binding signal intensity
1,B1,2.5
2,B2,2.5
3,B3,2.5

# Biological target: AgBbc1
# Test: as above
# Method in brief: as §1
row,Binder,SPOT peptide array binding signal intensity
1,B1,239
2,B2,≤ 0
3,B3,89.8

# Biological target: AgBem1-D1
# Test: as above
# Method in brief: as §1
row,Binder,SPOT peptide array binding signal intensity
1,B1,2
2,B2,≤ 0
3,B3,58.8

# Biological target: AgBzz1-D1
# Test: as above
# Method in brief: as §1
row,Binder,SPOT peptide array binding signal intensity
1,B1,26.5
2,B2,22
3,B3,16

# Biological target: AgBzz1-D2
# Test: as above
# Method in brief: as §1
row,Binder,SPOT peptide array binding signal intensity
1,B1,≤ 0
2,B2,≤ 0
3,B3,54.5

# Biological target: AgCyk3
# Test: as above
# Method in brief: as §1
row,Binder,SPOT peptide array binding signal intensity
1,B1,2.5
2,B2,1
3,B3,≤ 0

# Biological target: AgFus1
# Test: as above
# Method in brief: as §1
row,Binder,SPOT peptide array binding signal intensity
1,B1,≤ 0
2,B2,1
3,B3,≤ 0

# Biological target: AgHof1
# Test: as above
# Method in brief: as §1
row,Binder,SPOT peptide array binding signal intensity
1,B1,≤ 0
2,B2,≤ 0
3,B3,3

# Biological target: AgHse1
# Test: as above
# Method in brief: as §1
row,Binder,SPOT peptide array binding signal intensity
1,B1,≤ 0
2,B2,27
3,B3,18

# Biological target: AgLsb1
# Test: as above
# Method in brief: as §1
row,Binder,SPOT peptide array binding signal intensity
1,B1,1080
2,B2,≤ 0
3,B3,16.8

# Biological target: AgLsb4
# Test: as above
# Method in brief: as §1
row,Binder,SPOT peptide array binding signal intensity
1,B1,69.5
2,B2,5
3,B3,0.5

# Biological target: AgMyo5
# Test: as above
# Method in brief: as §1
row,Binder,SPOT peptide array binding signal intensity
1,B1,≤ 0
2,B2,≤ 0
3,B3,954

# Biological target: AgNbp2
# Test: as above
# Method in brief: as §1
row,Binder,SPOT peptide array binding signal intensity
1,B1,45
2,B2,≤ 0
3,B3,3970

# Biological target: AgRvs167
# Test: as above
# Method in brief: as §1
row,Binder,SPOT peptide array binding signal intensity
1,B1,13.2
2,B2,0.333
3,B3,0.583

# Biological target: AgSho1
# Test: as above
# Method in brief: as §1
row,Binder,SPOT peptide array binding signal intensity
1,B1,1
2,B2,1410
3,B3,≤ 0

# Biological target: AgSla1-D1-D2
# Test: as above
# Method in brief: as §1
row,Binder,SPOT peptide array binding signal intensity
1,B1,≤ 0
2,B2,≤ 0
3,B3,≤ 0

# Biological target: AgSla1-D3
# Test: as above
# Method in brief: as §1
row,Binder,SPOT peptide array binding signal intensity
1,B1,≤ 0
2,B2,≤ 0
3,B3,1

# Biological target: CaAbp1-D1
# Test: as above
# Method in brief: as §1
row,Binder,SPOT peptide array binding signal intensity
1,B1,17.5
2,B2,≤ 0
3,B3,65.5

# Biological target: CaAbp1-D2
# Test: as above
# Method in brief: as §1
row,Binder,SPOT peptide array binding signal intensity
1,B1,3
2,B2,≤ 0
3,B3,33.8

# Biological target: CaBbc1
# Test: as above
# Method in brief: as §1
row,Binder,SPOT peptide array binding signal intensity
1,B1,962
2,B2,≤ 0
3,B3,743

# Biological target: CaBem1-D1
# Test: as above
# Method in brief: as §1
row,Binder,SPOT peptide array binding signal intensity
1,B1,≤ 0
2,B2,≤ 0
3,B3,958

# Biological target: CaBzz1-D1
# Test: as above
# Method in brief: as §1
row,Binder,SPOT peptide array binding signal intensity
1,B1,190
2,B2,≤ 0
3,B3,779

# Biological target: CaBzz1-D2
# Test: as above
# Method in brief: as §1
row,Binder,SPOT peptide array binding signal intensity
1,B1,5.75
2,B2,≤ 0
3,B3,136

# Biological target: CaCyk3
# Test: as above
# Method in brief: as §1
row,Binder,SPOT peptide array binding signal intensity
1,B1,34.5
2,B2,≤ 0
3,B3,≤ 0

# Biological target: CaFus1
# Test: as above
# Method in brief: as §1
row,Binder,SPOT peptide array binding signal intensity
1,B1,≤ 0
2,B2,7
3,B3,≤ 0

# Biological target: CaHof1
# Test: as above
# Method in brief: as §1
row,Binder,SPOT peptide array binding signal intensity
1,B1,≤ 0
2,B2,1
3,B3,≤ 0

# Biological target: CaHse1
# Test: as above
# Method in brief: as §1
row,Binder,SPOT peptide array binding signal intensity
1,B1,≤ 0
2,B2,16
3,B3,2.5

# Biological target: CaLsb1
# Test: as above
# Method in brief: as §1
row,Binder,SPOT peptide array binding signal intensity
1,B1,35
2,B2,≤ 0
3,B3,≤ 0

# Biological target: CaLsb4
# Test: as above
# Method in brief: as §1
row,Binder,SPOT peptide array binding signal intensity
1,B1,427
2,B2,≤ 0
3,B3,23

# Biological target: CaMyo5
# Test: as above
# Method in brief: as §1
row,Binder,SPOT peptide array binding signal intensity
1,B1,≤ 0
2,B2,≤ 0
3,B3,33.6

# Biological target: CaNbp2
# Test: as above
# Method in brief: as §1
row,Binder,SPOT peptide array binding signal intensity
1,B1,≤ 0
2,B2,≤ 0
3,B3,3970

# Biological target: CaRvs167
# Test: as above
# Method in brief: as §1
row,Binder,SPOT peptide array binding signal intensity
1,B1,199
2,B2,6.67
3,B3,12.8

# Biological target: CaRvs167-3
# Test: as above
# Method in brief: as §1
row,Binder,SPOT peptide array binding signal intensity
1,B1,≤ 0
2,B2,≤ 0
3,B3,≤ 0

# Biological target: CaSho1
# Test: as above
# Method in brief: as §1
row,Binder,SPOT peptide array binding signal intensity
1,B1,≤ 0
2,B2,2540
3,B3,11.8

# Biological target: CaSla1-D1-D2
# Test: as above
# Method in brief: as §1
row,Binder,SPOT peptide array binding signal intensity
1,B1,38
2,B2,≤ 0
3,B3,54.5

# Biological target: CaSla1-D3
# Test: as above
# Method in brief: as §1
row,Binder,SPOT peptide array binding signal intensity
1,B1,≤ 0
2,B2,≤ 0
3,B3,0.75

# Biological target: ScAbp1
# Test: as above
# Method in brief: as §1
row,Binder,SPOT peptide array binding signal intensity
1,B1,≤ 0
2,B2,≤ 0
3,B3,11

# Biological target: ScBbc1
# Test: as above
# Method in brief: as §1
row,Binder,SPOT peptide array binding signal intensity
1,B1,5.5
2,B2,≤ 0
3,B3,165

# Biological target: ScBem1-D1
# Test: as above
# Method in brief: as §1
row,Binder,SPOT peptide array binding signal intensity
1,B1,2
2,B2,≤ 0
3,B3,6

# Biological target: ScBzz1-D1
# Test: as above
# Method in brief: as §1
row,Binder,SPOT peptide array binding signal intensity
1,B1,20
2,B2,1
3,B3,17.5

# Biological target: ScBzz1-D2
# Test: as above
# Method in brief: as §1
row,Binder,SPOT peptide array binding signal intensity
1,B1,10
2,B2,≤ 0
3,B3,12.8

# Biological target: ScCyk3
# Test: as above
# Method in brief: as §1
row,Binder,SPOT peptide array binding signal intensity
1,B1,≤ 0
2,B2,≤ 0
3,B3,≤ 0

# Biological target: ScFus1
# Test: as above
# Method in brief: as §1
row,Binder,SPOT peptide array binding signal intensity
1,B1,≤ 0
2,B2,≤ 0
3,B3,≤ 0

# Biological target: ScHof1
# Test: as above
# Method in brief: as §1
row,Binder,SPOT peptide array binding signal intensity
1,B1,≤ 0
2,B2,1
3,B3,0.5

# Biological target: ScHse1
# Test: as above
# Method in brief: as §1
row,Binder,SPOT peptide array binding signal intensity
1,B1,≤ 0
2,B2,≤ 0
3,B3,37

# Biological target: ScLsb1
# Test: as above
# Method in brief: as §1
row,Binder,SPOT peptide array binding signal intensity
1,B1,681
2,B2,≤ 0
3,B3,0.25

# Biological target: ScLsb2
# Test: as above
# Method in brief: as §1
row,Binder,SPOT peptide array binding signal intensity
1,B1,2160
2,B2,≤ 0
3,B3,35

# Biological target: ScLsb3
# Test: as above
# Method in brief: as §1
row,Binder,SPOT peptide array binding signal intensity
1,B1,1550
2,B2,≤ 0
3,B3,152

# Biological target: ScLsb4
# Test: as above
# Method in brief: as §1
row,Binder,SPOT peptide array binding signal intensity
1,B1,293
2,B2,10
3,B3,5

# Biological target: ScMyo3
# Test: as above
# Method in brief: as §1
row,Binder,SPOT peptide array binding signal intensity
1,B1,≤ 0
2,B2,≤ 0
3,B3,1610

# Biological target: ScMyo5
# Test: as above
# Method in brief: as §1
row,Binder,SPOT peptide array binding signal intensity
1,B1,≤ 0
2,B2,≤ 0
3,B3,1320

# Biological target: ScNbp2
# Test: as above
# Method in brief: as §1
row,Binder,SPOT peptide array binding signal intensity
1,B1,526
2,B2,≤ 0
3,B3,6790

# Biological target: ScPex13
# Test: as above
# Method in brief: as §1
row,Binder,SPOT peptide array binding signal intensity
1,B1,1310
2,B2,1030
3,B3,212

# Biological target: ScRvs167
# Test: as above
# Method in brief: as §1
row,Binder,SPOT peptide array binding signal intensity
1,B1,1530
2,B2,≤ 0
3,B3,59.8

# Biological target: ScSho1
# Test: as above
# Method in brief: as §1
row,Binder,SPOT peptide array binding signal intensity
1,B1,≤ 0
2,B2,5560
3,B3,≤ 0

# Biological target: ScSla1-D1-D2
# Test: as above
# Method in brief: as §1
row,Binder,SPOT peptide array binding signal intensity
1,B1,329
2,B2,≤ 0
3,B3,265

# Biological target: ScSla1-D3
# Test: as above
# Method in brief: as §1
row,Binder,SPOT peptide array binding signal intensity
1,B1,145
2,B2,3
3,B3,44

# Biological target: SpAbp1-D1
# Test: as above
# Method in brief: as §1
row,Binder,SPOT peptide array binding signal intensity
1,B1,3
2,B2,≤ 0
3,B3,≤ 0

# Biological target: SpBbc1
# Test: as above
# Method in brief: as §1
row,Binder,SPOT peptide array binding signal intensity
1,B1,182
2,B2,≤ 0
3,B3,22

# Biological target: SpBzz1-D1
# Test: as above
# Method in brief: as §1
row,Binder,SPOT peptide array binding signal intensity
1,B1,95
2,B2,≤ 0
3,B3,258

# Biological target: SpBzz1-D2
# Test: as above
# Method in brief: as §1
row,Binder,SPOT peptide array binding signal intensity
1,B2,≤ 0
2,B3,18.1

# Biological target: SpCyk3
# Test: as above
# Method in brief: as §1
row,Binder,SPOT peptide array binding signal intensity
1,B2,1.5
2,B3,≤ 0

# Biological target: SpHof1
# Test: as above
# Method in brief: as §1
row,Binder,SPOT peptide array binding signal intensity
1,B2,1460
2,B3,1.62

# Biological target: SpHof1-2
# Test: as above
# Method in brief: as §1
row,Binder,SPOT peptide array binding signal intensity
1,B2,1970
2,B3,2

# Biological target: SpHof1-3
# Test: as above
# Method in brief: as §1
row,Binder,SPOT peptide array binding signal intensity
1,B2,734
2,B3,34

# Biological target: SpHse1
# Test: as above
# Method in brief: as §1
row,Binder,SPOT peptide array binding signal intensity
1,B2,0.75
2,B3,70.1

# Biological target: SpLsb1
# Test: as above
# Method in brief: as §1
row,Binder,SPOT peptide array binding signal intensity
1,B2,≤ 0
2,B3,36.8

# Biological target: SpLsb4
# Test: as above
# Method in brief: as §1
row,Binder,SPOT peptide array binding signal intensity
1,B2,≤ 0
2,B3,87.5

# Biological target: SpMyo1
# Test: as above
# Method in brief: as §1
row,Binder,SPOT peptide array binding signal intensity
1,B2,≤ 0
2,B3,2050

# Biological target: SpNbp2
# Test: as above
# Method in brief: as §1
row,Binder,SPOT peptide array binding signal intensity
1,B2,≤ 0
2,B3,264

# Biological target: SpPex13
# Test: as above
# Method in brief: as §1
row,Binder,SPOT peptide array binding signal intensity
1,B2,3
2,B3,≤ 0

# Biological target: SpRvs167
# Test: as above
# Method in brief: as §1
row,Binder,SPOT peptide array binding signal intensity
1,B2,5.67
2,B3,13.9

# Biological target: SpSla1-D1-D2
# Test: as above
# Method in brief: as §1
row,Binder,SPOT peptide array binding signal intensity
1,B2,≤ 0
2,B3,≤ 0

# Biological target: SpSla1-D3
# Test: as above
# Method in brief: as §1
row,Binder,SPOT peptide array binding signal intensity
1,B2,≤ 0
2,B3,≤ 0
